Laboratory results: PubChem BioAssay
The source made the active and inactive calls.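 Rule for the calls, unless noted: active = visual image review flags a hit and inhibition of aggregation exceeds 20%; inconclusive = visual hit but inhibition at or below 20%; inactive = no hit on visual image review.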

Key:
[1] = inhibitors of TNFa-induced NFkB p65 translocation, primary screen, imaging, HUVEC, MLSMR starter and 10KST1 sets (AID 438;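 active = inhibition above 20% together with a positive visual image hit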;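 note: compound added about 3h40 before a 20 min TNFalpha stimulation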;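 for inhibition: signal is the nuclear over cytoplasmic p65 intensity ratio per well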); conditions: HUVEC TNFa-induced p65 nuclear translocation; cell count: measured here: nuclei count (cytotoxicity indicator), at 2.08 µM; inhibition: at 2 µM, stronger effect = higher value, 0% TNFa-plus-vehicle, 100% no-TNFa wells
[2] = inhibitors of mutant huntingtin aggregation, primary screen, imaging, exon1htt(103Q)mCFP cells, high-content imaging (AID 483); conditions: exon1htt(103Q)mCFP cell line, aggregate imaging, at 2 µM; inhibition of aggregation: stronger effect = higher value; nuclei count: measured here: cell count, toxicity;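 note: compound exposure lasted 3 days before fixation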;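 for nuclei count: percent of the per-plate median nuclei count of sample wells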
[3] = inhibitors of E-selectin induction by TNFa, primary screen, imaging, HUVEC, immunofluorescence, MLSMR starter and 10KST1 sets (AID 487;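 active = visually confirmed hit in the image check and inhibition above 20%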;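 for inhibition: signal is fraction of cell area covered by stained E-selectin grains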;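 for nuclei count: 100% = median nuclei count of all wells on the same plate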); conditions: HUVEC TNFalpha-induced E-selectin immunofluorescence imaging, at 2 µM; inhibition: stronger effect = higher value; nuclei count: measured here: cell number, toxicity
[4] = target: Voltage-gated potassium channel subunit beta-2 (Rattus norvegicus) (UniProt P62483); assay: KvBeta enzyme negative modulators, primary screen, biochemical, NADPH fluorescence (AID 622;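 active = fluorescence slope higher than the sample average by over 3 SD, cut at about -0.22 in these data, passing the limit was not always enough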;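 note: slope of raw intensity against log time taken from 70 to 1610 s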); conditions: recombinant KvBeta, 4-cyanobenzaldehyde reduction, at 10 µM, stronger effect = higher value
Sequence of Voltage-gated potassium channel subunit beta-2 (Rattus norvegicus) (P62483 whole entry, looked up): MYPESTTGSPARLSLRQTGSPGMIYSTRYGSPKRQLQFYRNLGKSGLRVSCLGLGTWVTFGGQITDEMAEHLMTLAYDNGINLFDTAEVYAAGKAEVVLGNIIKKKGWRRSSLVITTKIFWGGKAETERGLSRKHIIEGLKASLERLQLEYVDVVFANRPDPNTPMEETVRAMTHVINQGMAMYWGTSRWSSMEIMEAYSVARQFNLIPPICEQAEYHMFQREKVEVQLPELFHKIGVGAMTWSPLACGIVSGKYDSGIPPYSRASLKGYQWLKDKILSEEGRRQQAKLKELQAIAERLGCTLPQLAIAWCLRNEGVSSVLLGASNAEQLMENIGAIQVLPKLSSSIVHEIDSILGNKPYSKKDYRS

[5] = target: Voltage-gated potassium channel subunit beta-2 (Rattus norvegicus) (UniProt P62483); assay: KvBeta positive modulators, primary screen, biochemical, NADPH fluorescence (AID 623;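 active = NADPH fluorescence slope more negative than the mean of all samples by about 3 SD, 99.7% confidence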;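 note: fluorescence intensity change per second fitted from 20 to 320 s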); conditions: Recombinant KvBeta, NADPH fluorescence decrease slope, 10 min; at 10 µM; stronger effect = lower value
[6] = target: Alpha-2C adrenergic receptor (Homo sapiens) (UniProt P18825); assay: modulators of alpha2C/GIRK thallium flux, primary screen, cell-based, HEK293 alpha2C/GIRK1/2 (AID 624;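 active = fluorescence slope after compound addition differing from the mean of all screened samples at 99.7% confidence, in either direction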;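 note: slope of fluorescence ratio to pre-addition baseline per second over 15 to 24 s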); conditions: thallium flux BTC fluorescence, at 10 µM, actives lie on both sides
Sequence of Alpha-2C adrenergic receptor (Homo sapiens) (P18825 whole entry, looked up): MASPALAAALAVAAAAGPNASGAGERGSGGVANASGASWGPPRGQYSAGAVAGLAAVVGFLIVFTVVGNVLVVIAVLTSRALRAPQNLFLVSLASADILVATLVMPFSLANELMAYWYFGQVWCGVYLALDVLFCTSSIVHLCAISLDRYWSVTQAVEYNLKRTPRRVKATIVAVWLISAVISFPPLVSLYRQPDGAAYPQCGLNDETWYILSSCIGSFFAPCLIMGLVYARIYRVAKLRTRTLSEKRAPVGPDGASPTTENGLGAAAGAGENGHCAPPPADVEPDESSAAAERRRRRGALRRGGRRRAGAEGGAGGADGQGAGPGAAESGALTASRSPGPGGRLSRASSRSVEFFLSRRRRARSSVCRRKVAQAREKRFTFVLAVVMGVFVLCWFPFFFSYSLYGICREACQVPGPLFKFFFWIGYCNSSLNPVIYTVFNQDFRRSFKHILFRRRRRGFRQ

[7] = inhibitors of Sendai virus-induced IRF3 signaling, primary screen, TLR/RLR signaling modifier project, cell-based, Sendai virus stimulus, luciferase, 10K MLSCN set (AID 602276;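 active = inhibition at or above 50% at 10 µM; inactive = inhibition below 50%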;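 note: firefly luciferase from ISG56 promoter only with Renilla not read in this screen; 0% = Sendai virus plus DMSO and 100% = medium plus DMSO without virus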); conditions: HEK293 RL24 IRF3 luciferase reporter, at 10 µM, stronger effect = higher value
[8] = inhibitors of poly I:C-induced TLR3 signaling, primary screen, cell-based, poly I:C stimulus, luciferase, 10K MLSCN set (AID 602277;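 active = inhibition of the reporter signal at or above 50%; inactive = inhibition below 50%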); conditions: HEK293-TLR3 RL24 IRF3 luciferase reporter, at 10 µM, stronger effect = higher value

SMILES | cell count [1] | inhibition [1] | inhibition of aggregation [2] | nuclei count [2] | inhibition [3] | nuclei count [3] | fluorescence slope [4] | NADPH fluorescence slope [5] | slope [6] | inhibition [7] | inhibition [8]
CC(C)Cn1c(=O)c(C(=O)Nc2ccccc2S(N)(=O)=O)c(O)c2ccccc21 | 740 | -1% (inactive) | -9.5% (inactive) | 99.4% | 60.6% (active) | 92.3% | -0.393 (inactive) | -3.1e-05 (inactive) | 0.00741 (inactive) | -1.36% (inactive) | -18.4% (inactive)
O=C(c1cc2ccccc2oc1=O)N1CCN(c2ccc(N3CCOCC3)nn2)CC1 | 490 | -6.9% (inactive) | 0.1% (inactive) | 104% | -13.6% (inactive) | 110% | -0.603 (inactive) | -1.8e-05 (inactive) | 0.00513 (inactive) | -9.88% (inactive) | 18.4% (inactive)
CCOC(=O)N1CCN(S(=O)(=O)c2cc(Cl)ccc2Cl)CC1 | 357 | 5.2% (inactive) | 29.4% (inactive) | 95.3% | -221% (inactive) | 106% | -0.62 (inactive) | -2.7e-05 (inactive) | 0.00556 (inactive) | 14.8% (inactive) | 18.5% (inactive)
CCN(CC)CCCNC(=O)c1nn(-c2ccc(OC)cc2OC)c(=O)c2ccccc12 | 352 | 5.3% (inactive) | -6.3% (inactive) | 106% | -101% (inactive) | 127% | -0.597 (inactive) | -3.1e-05 (inactive) | 0.00476 (inactive) | -10.6% (inactive) | 7.12% (inactive)
CCOc1ccccc1NC(=O)CCSc1nc2n[nH]c(C)c2c(=N)n1-c1ccccc1Cl | 621 | -10.2% (inactive) | -22.3% (inactive) | 77.9% | 30.1% (inactive) | 62.2% | -0.417 (inactive) | -4.1e-05 (inactive) | 0.00336 (inactive) | 3.64% (inactive) | 5.23% (inactive)
Cc1ccc2nc(NC(=O)CN(C)S(=O)(=O)c3cccc4nsnc34)sc2c1 | 379 | -5.3% (inactive) | -0.2% (inactive) | 113% | -38.2% (inactive) | 101% | -0.41 (inactive) | -4.4e-05 (inactive) | 0.00524 (inactive) | 32.6% (inactive) | 25% (inactive)
Cn1nnnc1SCC(=O)Nc1ccccc1-c1ccccc1 | 484 | -8.7% (inactive) | 14.7% (inactive) | 87.9% | -80.2% (inactive) | 114% | -0.302 (inactive) | -1.3e-05 (inactive) | 0.00645 (inactive) | 6.85% (inactive) | -4.74% (inactive)
Cc1ccc(-c2ccc(=O)n(CC(=O)NCCCN3CCCCC3C)n2)cc1 (centres undefined) | 397 | 5% (inactive) | 3% (inactive) | 98.2% | 14.8% (inactive) | 96% | -0.497 (inactive) | -1.9e-05 (inactive) | 0.0058 (inactive) | 11.3% (inactive) | 21.8% (inactive)
CN(CC(=O)O)S(=O)(=O)c1cc(Cl)ccc1Cl | 416 | 3.5% (inactive) | -0.4% (inactive) | 111% | -8.7% (inactive) | 101% | -0.437 (inactive) | -5e-05 (inactive) | 0.0044 (inactive) | -11.4% (inactive) | -16.7% (inactive)
COC(=O)c1cc2ccsc2n1Cc1nc(-c2ccc(OC)cc2)oc1C | 622 | -17% (inactive) | -22% (inactive) | 120% | -66.3% (inactive) | 109% | -0.347 (inactive) | -2.6e-05 (inactive) | 0.00726 (inactive) | -25.1% (inactive) | -56.7% (inactive)
COc1cc2c(cc1OC)-c1cc(Nc3ccc4c(c3)OCCO4)nc(=O)n1CC2 | 649 | -6.9% (inactive) | 0.9% (inactive) | 104% | 5.7% (inactive) | 128% | -0.41 (inactive) | -5.2e-06 (inactive) | 0.00445 (inactive) | 41.3% (inactive) | 44.1% (inactive)
O=C(COc1ccc(F)cc1Br)N1CCc2ccccc21 | 414 | -7% (inactive) | 5% (inactive) | 105% | -49.2% (inactive) | 103% | -0.46 (inactive) | 9.7e-05 (inactive) | 0.0054 (inactive) | -38% (inactive) | -100% (inactive)
Cc1ccc(-c2noc(CCC(=O)NCC3CCN(Cc4cccc(C)c4)CC3)n2)cc1 | 400 | 1.5% (inactive) | 7.8% (inactive) | 88.4% | 17% (inactive) | 89.5% | -0.401 (inactive) | -4.7e-05 (inactive) | 0.0033 (inactive) | 25.8% (inactive) | 28.9% (inactive)
O=c1ccc2cc3c([nH]c4ccc(Br)cc43)oc-2c1O | 447 | 4.7% (inactive) | -0.5% (inactive) | 111% | -84.7% (inactive) | 109% | -0.596 (inactive) | -5.1e-05 (inactive) | 0.00638 (inactive) | 11.2% (inactive) | 24.2% (inactive)
